Results taken from PubChem BioAssay (NCI).
This is part of a sample that, as a whole, favours compounds with a hit. Of some 83,000 tested, about 20% had one in any assay.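 Growth was measured after 48 h exposure to one concentration of compound in 96-well plates. Values under 10 count as active.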 A number with no mark means an inactive call. Calls of active or inactive are those of the source.

How the values were obtained:
Experiment in all cases: NCI-60 one-dose screen, 48 h (100 = growth as untreated, 0 = no growth, -100 = all killed)
Conditions in all cases: 10 µM unless noted
DU-145 prostate = system: DU-145 prostate
K-562 leukemia = system: K-562 leukemia
MALME-3M melanoma = system: MALME-3M melanoma
MDA-MB-231 breast = system: MDA-MB-231 breast
SF-268 CNS = system: SF-268 CNS
SF-295 CNS = system: SF-295 CNS
SF-539 CNS = system: SF-539 CNS
UACC-257 melanoma = system: UACC-257 melanoma
M14 melanoma = system: M14 melanoma
HCT-15 colon = system: HCT-15 colon
HT29 colon = system: HT29 colon
SNB-75 CNS = system: SNB-75 CNS
SNB-19 CNS = system: SNB-19 CNS
U251 CNS = system: U251 CNS
PC-3 prostate = system: PC-3 prostate
SK-MEL-5 melanoma = system: SK-MEL-5 melanoma
UACC-62 melanoma = system: UACC-62 melanoma
LOX IMVI melanoma = system: LOX IMVI melanoma
SK-MEL-28 melanoma = system: SK-MEL-28 melanoma

SMILES	growth (DU-145 prostate)	growth (K-562 leukemia)	growth (MALME-3M melanoma)	growth (MDA-MB-231 breast)	growth (SF-268 CNS)	growth (SF-295 CNS)	growth (SF-539 CNS)	growth (UACC-257 melanoma)	growth (M14 melanoma)	growth (HCT-15 colon)	growth (HT29 colon)	growth (SNB-75 CNS)	growth (SNB-19 CNS) [%]	growth (U251 CNS)	growth (PC-3 prostate)	growth (SK-MEL-5 melanoma)	growth (UACC-62 melanoma)	growth (LOX IMVI melanoma)	growth (SK-MEL-28 melanoma)
O=C1Nc2c(ccc(Cl)c2Cl)/C1=C/c1ccc([N+](=O)[O-])cc1	108%	89.5%	84.4%	94.2%	93.3%	76.7%	95.4%	72%	104%	89.4%	99.2%	95.9%	81.3	92.3%	95.3%	99.6%	102%	89.5%	111%
COc1ccc(-c2nc(N/N=C/c3ccco3)nc(N3CCOCC3)c2C#N)cc1	93.2%	87.6%	59.5%	86.1%	80.1%	90.1%	74.2%	94.8%	85.3%	88.3%	91%	15.6%	88.9	91.8%	59.5%	80.4%	75.6%	88.3%	80.8%
CCN(CC)S(=O)(=O)c1cccc([N+](=O)[O-])c1	117%	96%	99.2%	105%	93.4%	94.4%	98.9%	67%	84.9%	107%	88.4%	79.9%	103	88.9%	75.4%	97.9%	102%	97.6%	108%
CN(C)Cc1c(-c2ccccc2)[nH]c2ccccc12	113%	107%	128%	102%	92.1%	92.7%	106%	99.3%	82.6%	93.6%	89.1%	93.6%	99	106%	94.9%	101%	102%	97.4%	97.2%
C=C(C)[C@H]1CC/C(C)=C/CC[C@]2(C)O[C@H]2CC/C(COC(=O)[C@@H](OC(C)=O)[C@H](NC(=O)c2ccccc2)c2ccccc2)=C\[C@@H]1O	102%	129%	100%	88.5%	90.2%	88.8%	87.2%	83.1%	90.6%	105%	102%	72.6%	81.8	99.2%	90.1%	78.8%	59.3%	93.1%	104%
CCN(CC)CCSCCCNc1c(C)cnc2cc(Cl)ccc12	88.2%	5.33% (active)	87%	61.9%	81%	90.5%	71%	113%	89.5%	76.7%	54.9%	85.4%	104	84%	85.1%	75.3%	93.9%	79.5%	87%
O=C(NCCN1CCOCC1)OCc1nc2nc(Cl)nc(N3CCOCC3)c2[nH]1	8.23% (active)	6.62% (active)	50%	22.9%	27%	94.6%	-15.8% (active)	69.2%	9.49% (active)	16.4%	122%	1.3% (active)	36.2	19.7%	24%	-29.7% (active)	35.1%	16.5%	61.9%
COc1ccc(C(=O)c2cc3c(N)c(C(=O)Nc4ccc(Br)cc4)sc3nc2C)cc1	79.5%	71.5%	54.3%	66%	50.2%	86.6%	66.2%	79.8%	74.1%	69.3%	74.9%	-0.922% (active)	56.6	58.7%	74.2%	81.5%	73.4%	84.5%	86.4%
N/C(=N\N=C\c1cc2ccccc2s1)N/N=C/c1cc2ccccc2s1	115%	97.5%	102%	95.4%	102%	103%	101%	98.1%	-56.3% (active)	105%	108%	95.5%	97	113%	97.4%	98%	95.3%	100%	106%
CN(C)C(=O)OCc1nc2c(N3CCOCC3)nc(-c3ccccc3)nc2n1C	-74.4% (active)	5.32% (active)	-92.8% (active)	-86.5% (active)	-59.9% (active)	29.9%	-98.3% (active)	-65.4% (active)	-54.5% (active)	-38.6% (active)	-53.7% (active)	-87.2% (active)	13.9	-57.2% (active)	-65.2% (active)	-95.7% (active)	-92% (active)	-84.7% (active)	-95.4% (active)
COc1cc(NCC(C)(O)CN(CC(C)C)CC(C)C)c2nc(C)ccc2c1 (configuration not stated)	110%	67.4%	94%	69.5%	93.7%	83.3%	96.1%	93.1%	91.5%	67.7%	82%	81.4%	87.9	94.9%	64.5%	86.4%	68.3%	86.7%	99.3%
C#CCn1cc(C=C2C(=O)NC(=S)NC2=O)c2cc(Cl)ccc21	3.03% (active)	15%	43.5%	-26.1% (active)	6.45% (active)	46.4%	-57.2% (active)	61.7%	44.4%	-23% (active)	13.6%	43.9%	13.2	3.31% (active)	8.39% (active)	40.8%	1.1% (active)	-46.1% (active)	-26.5% (active)
CCn1cc(C2NC(=O)c3ccccc3N2)c2cccc(C)c21 (configuration not stated)	12.2%	3.49% (active)	48%	15.3%	43.2%	3.52% (active)	-49.7% (active)	66.7%	8.05% (active)	18.6%	-22.9% (active)	-26.9% (active)	32.9	3.94% (active)	22%	16.8%	27.6%	29.2%	56.5%
CC(C)(O)C1CCCN1C(=O)c1ccccc1I (configuration not stated)	111%	83.5%	109%	84%	91.5%	84.4%	105%	104%	95.1%	98.7%	95.4%	100%	78.2	98.3%	80.7%	92.9%	64.3%	101%	105%
CC1=NNC(=O)C1CCC(=O)N/N=C(\C)c1ccc2ccccc2c1 (configuration not stated)	102%	97.6%	120%	111%	98.9%	323%	94.8%	99.9%	113%	107%	116%	121%	114	109%	94.9%	105%	97.5%	99.5%	109%
Fc1ccccc1CSc1ncnc2nc[nH]c12	120%	99.6%	129%	106%	109%	107%	89.6%	61.3%	108%	114%	107%	105%	94.3	106%	105%	105%	94.2%	96.4%	112%
CCN(CC)CCCCCCNc1cc(OC)cc2cccnc12	40.8%	-47.8% (active)	-77.4% (active)	32.6%	79.3%	86.5%	68.5%	115%	-28.7% (active)	-4.8% (active)	-44.8% (active)	75.5%	95.6	5.33% (active)	82.8%	68.5%	102%	-60.4% (active)	-11.8% (active)
COc1cc(/C=N/NC(=O)c2ccccc2Nc2cccc(C(F)(F)F)c2)ccc1O	89.7%	77.9%	106%	71.6%	81.5%	93.5%	105%	23.8%	73.9%	86.1%	113%	107%	84.2	87.8%	80.9%	58.8%	78.7%	76.3%	104%
COc1ccc(-c2nc(SC(C)C)nc(NNC(N)=O)c2C#N)cc1	94.2%	25.7%	81.2%	78.8%	84.9%	88.7%	85.1%	99.8%	99.6%	58.6%	106%	59.1%	89	93.5%	75.9%	89.1%	85.8%	76.7%	93%
O=C1NC(=O)C(=Cc2cn(Cc3ccccn3)c3ccccc23)C(=O)N1	110%	76.4%	101%	108%	93.7%	79.5%	94.5%	103%	99.7%	102%	111%	89.2%	99.7	97.2%	94.2%	98.3%	85.7%	96.7%	114%
COC(=O)Nc1nc2ccc(C(=O)c3cccc(I)c3)cc2[nH]1	5.95% (active)	6.18% (active)	31.3%	-3.99% (active)	22.4%	12%	-25.8% (active)	61.4%	1.39% (active)	11.8%	2.12% (active)	-15.3% (active)	33.6	13.6%	20.9%	-33.9% (active)	24.8%	16.6%	49.4%
c1cnc2nc3c(cc2c1)oc1ccccc13	103%	92.4%	109%	86.3%	97.1%	96.7%	93.2%	116%	105%	101%	105%	76.6%	92	97%	104%	91.2%	87.1%	97.7%	111%
COc1cc(Nc2cc(O)c3c(=O)cc(-c4ccccc4)oc3c2)cc(OC)c1	20%	13.1%	73.6%	15.9%	48.2%	33.5%	-35.2% (active)	77.9%	28.4%	25%	3.58% (active)	-9.05% (active)	43.1	22.8%	27.8%	28.6%	42.5%	41.7%	68.5%
